Rows were chosen to be rich in hits. Some 5.9% of all compounds tested hit in one or more screens of this group.
RORg inh: ROR gamma (mouse) transcription inhibition. Potency, µM (top dose mostly 53.6 µM), inactives show at the top dose activity change, negative = inhibition, actives largely listed as inhibitors. Drosophila S2 Gal4-RORgamma UAS-luciferase reporter, 20 h. 5.4% of 310,000 active. P51450; also: % is scaled to controls: 0 for no effect and ±100 for the full control effect; nearly all actives have a fitted effect of over 60% in size
Target sequence (P51450 whole entry, looked up, the tested form may be a part): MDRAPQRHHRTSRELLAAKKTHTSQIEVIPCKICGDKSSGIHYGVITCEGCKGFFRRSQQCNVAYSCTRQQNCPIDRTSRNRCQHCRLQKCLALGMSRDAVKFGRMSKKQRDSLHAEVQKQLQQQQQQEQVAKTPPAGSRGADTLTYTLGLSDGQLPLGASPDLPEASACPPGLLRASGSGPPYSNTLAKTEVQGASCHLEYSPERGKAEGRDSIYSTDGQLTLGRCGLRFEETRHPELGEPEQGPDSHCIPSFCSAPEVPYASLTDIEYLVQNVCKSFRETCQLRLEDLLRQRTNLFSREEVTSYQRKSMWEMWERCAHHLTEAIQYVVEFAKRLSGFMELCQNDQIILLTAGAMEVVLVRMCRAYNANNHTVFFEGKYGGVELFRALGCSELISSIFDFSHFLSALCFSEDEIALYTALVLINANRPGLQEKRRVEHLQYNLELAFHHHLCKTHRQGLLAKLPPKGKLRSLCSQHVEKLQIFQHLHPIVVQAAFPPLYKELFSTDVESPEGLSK
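In this cell-based reporter format, copper sulfate (700 uM final) drives Gal4–ROR gamma fusion expression from a metallothionein promoter in Drosophila Schneider cells; compounds preincubated 1 hr, reporter read after 20 hr at ambient temperature.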
HEK293 tox: cytotoxicity in counter-screen for GLP-1R inverse agonists | HEK293 cAMP-luciferase reporter cells, luminescence, 24 h | Potency, µM (series often up to 38.3 µM), for inactives: at the highest dose activity change, negative = inhibition, most hits filed as inhibitors | 0.13% of 410,000 active | AID 624418;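 also: loss of luciferase light is scored as toxicity; % is scaled to controls: 0 for no effect and ±100 for the full control effect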
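Step one: seed cells (200 cells/uL, DMEM with 10% Nu serum, 1% pen-strep). Step two: 12-hour incubation at 37 deg C. Step three: pin 23 nL compound, incubate 24 hr. Step four: add luciferase reagent, read luminescence 12 min later.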
VP16 counter: inhibits Gal4-VP16 luciferase reporter, ROR gamma counter-screen. Drosophila S2 Gal4-VP16 UAS-luciferase, luminescence, 20 h. AID 2546. 3.5% of 310,000 active. Potency, µM (titrated, usually from 53.6 µM), inactives show at the top dose activity, negative = inhibition, usual class: inhibitors;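 also: Gal4-VP16 expression switched on by copper sulfate through the metallothionein promoter; % is scaled to controls: 0 for no effect and ±100 for the full control effect; nearly all actives have a fitted effect of over 50% in size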
GLP-1R agonist: activates the human GLP-1 receptor. AID 624172. HEK293 GLP-1R CRE-luciferase, luminescence, 4-6 h; cells express a hypersensitive GLP-1R form. P43220. Potency, µM (series often up to 45.6 µM), without a hit: top-dose activation, hits mostly activators. 0.007% of 380,000 active; also: % of control where 0% means no effect
GLP-1R inv ag: inverse agonists of human GLP-1 receptor. P43220. Potency, µM (doses to about 38.3 µM), for the others: at the highest dose activity change, negative = inhibition, most hits filed as inhibitors. 1.6% of 410,000 active. HEK293 GLP-1R CRE-luciferase, luminescence, 24 h; GLP-1R form is constitutively active; also: % is scaled to controls: 0 for no effect and ±100 for the full control effect; nearly all actives have a fitted effect of over 55% in size
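Stable HEK293 clone (constitutively active GLP-1R + cAMP-response luciferase); 200 cells/uL plated, 12 h pre-culture, compound 24 hr, 37 deg C/5% CO2; detection reagent 12 min RT; luminescence.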
* marks the source's active call; other numbers are inactive results; [ ] = another dose, or the depositor's remark. Calls follow the shape of the dose curve; as a rule, active = well fitted curve in the direction sought with a large enough effect; inconclusive = small, poorly fitted or top-dose-only effect, or another doubt; inactive = no such curve, though single readings can be large; an effect the other way counts as inactive or inconclusive. Potency is read from the fitted curve at half-maximal effect.

For O=C(O)c1ccccc1SCc1cn2ccccc2n1 the results were RORg inh -5%, HEK293 tox 14%, VP16 counter -9%, GLP-1R agonist 0% and GLP-1R inv ag 10%.
O=C(COc1cccc(Cl)c1Cl)Nc1ccc2c(c1)CCC2 was read as RORg inh 12%, HEK293 tox -4%, VP16 counter -9%, GLP-1R agonist 2% and GLP-1R inv ag 14%.
`CCc1ccc(OCCNC(=O)c2ccccc2SCc2ccccc2)cc1` gave RORg inh 34%, HEK293 tox 4%, VP16 counter -3%, GLP-1R agonist -2% and GLP-1R inv ag 7.1µM*.
COc1cccc(CCNC(=O)c2cnc3sc(N4CCCC4)nn3c2=O)c1 was read as HEK293 tox 1% and GLP-1R inv ag 4%.
O=C(Nc1ccccc1)c1cc2ccccc2o1 was read as RORg inh inconclusive, HEK293 tox -7%, VP16 counter -26%, GLP-1R agonist -5% and GLP-1R inv ag inconclusive.
`N#C/C(=N/Nc1ccc([N+](=O)[O-])cc1)C(=N)N1CCCCC1` gave RORg inh -1%, HEK293 tox 11µM*, VP16 counter -12%, GLP-1R agonist 5% and GLP-1R inv ag inconclusive.
Screening COc1ccccc1N1CCN(C(c2ccccc2)c2nnnn2CCc2ccccc2)CC1 (configuration not stated) returned RORg inh inconclusive, HEK293 tox 0%, VP16 counter -7%, GLP-1R agonist 0% and GLP-1R inv ag 11µM*.
Cc1noc(C)c1CSc1ncnc2sc3c(c12)CCCCC3 was read as RORg inh 7.9µM*, HEK293 tox 3%, VP16 counter inconclusive, GLP-1R agonist -5% and GLP-1R inv ag 7%.
COc1ccc(/C=C/C(=O)NC(=S)Nc2ccccn2)cc1 was read as RORg inh inconclusive, HEK293 tox 1%, VP16 counter -28%, GLP-1R agonist 5% and GLP-1R inv ag 12%.
CC(/C=C/c1ccccc1)=N\NC(=O)c1cc(C)nc2ccccc12 was read as RORg inh 14µM*, HEK293 tox inconclusive, VP16 counter inconclusive, GLP-1R agonist 5% and GLP-1R inv ag -17%.
Screening COC(=O)c1ccc(N2CN=C(c3ccc(C)cc3)NC2=S)cc1 returned RORg inh 12%, HEK293 tox -17%, VP16 counter -3%, GLP-1R agonist 14% and GLP-1R inv ag inconclusive.
Cc1ccc(/C=N/NC(=O)c2ccc(Br)o2)s1 was read as RORg inh 8.9µM*, HEK293 tox -25%, VP16 counter 10µM*, GLP-1R agonist 7% and GLP-1R inv ag 19%.
Screening CN(Cc1ccccc1)C(=O)c1[nH]cnc1C(=O)NCc1ccc(CNC(=O)OC(C)(C)C)cc1 returned HEK293 tox -2%, GLP-1R agonist 5% and GLP-1R inv ag 18%.
`CCOc1ccccc1NC(=O)c1c(NC(=O)Cc2ccccc2)sc2c1CCCC2` gave HEK293 tox -17% and GLP-1R inv ag 6%.
Screening Cc1cc(=O)[nH]c(N=N/C(=N/Nc2ccccc2C)c2ccccc2)n1 returned RORg inh 2.5µM*, HEK293 tox inconclusive, VP16 counter 5µM*, GLP-1R agonist 2% and GLP-1R inv ag inconclusive.
C=CCn1c(SCC(=O)Nc2ccc(-c3nc4ccc(C)cc4s3)cc2)nnc1-c1ccccc1 was read as RORg inh 14µM*, HEK293 tox 0%, VP16 counter 13µM*, GLP-1R agonist -25% and GLP-1R inv ag inconclusive.
Screening Cc1cc(C)n(C(=O)c2cccc([N+](=O)[O-])c2C)n1 returned RORg inh -15%, HEK293 tox 0%, VP16 counter 6%, GLP-1R agonist -2% and GLP-1R inv ag 18%.
Cc1cccc(Cn2c(NCCO)nc3c2c(=O)n(C)c(=O)n3C)c1 was read as RORg inh inconclusive, HEK293 tox inconclusive, VP16 counter 4.5µM*, GLP-1R agonist 1% and GLP-1R inv ag -3%.
Screening CCC(C)n1c(SCC(=O)NC(=O)c2cccn2C)nc2ccccc2c1=O (configuration not stated) returned RORg inh 14µM*, HEK293 tox -11%, VP16 counter inconclusive, GLP-1R agonist 13% and GLP-1R inv ag -23%.
CCCOc1ccc(NC(=O)CC2C(=O)N(c3cccc(OC)c3)C(=O)N2Cc2cccs2)cc1 (configuration not stated) was read as HEK293 tox -5% and GLP-1R inv ag inconclusive.
O=C(Cn1c(=O)n(CCCS(=O)(=O)C2CCCCC2)c(=O)c2ccccc21)Nc1ccc(F)c(Cl)c1 was read as HEK293 tox 2%, GLP-1R agonist 0% and GLP-1R inv ag 16%.
Screening COc1ccc(OC)c(NC(=O)C2CCC(CNc3c(N4CCC(C)CC4)c(=O)c3=O)CC2)c1 (configuration not stated) returned RORg inh 0.79µM*, HEK293 tox -22%, VP16 counter -7%, GLP-1R agonist -1% and GLP-1R inv ag 1%.
For COc1ccccc1NC(=S)N(Cc1ccccc1)Cc1cccnc1 the results were RORg inh -21%, HEK293 tox 3%, VP16 counter 22%, GLP-1R agonist 8% and GLP-1R inv ag 3%.
COC(=O)/C=C1\S/C(=N/NC(=O)c2ccccc2)NC1=O was read as RORg inh 11µM*, HEK293 tox -16%, VP16 counter 11µM*, GLP-1R agonist 1% and GLP-1R inv ag 0%.
Screening COc1ccc(C2NN=C(c3c[nH]c4ccccc34)C2O)cc1 (configuration not stated) returned RORg inh 37%, HEK293 tox -18%, VP16 counter -17%, GLP-1R agonist 6% and GLP-1R inv ag inconclusive.

Bioassay records: PubChem BioAssay, National Center for Advancing Translational Sciences (NCATS)
